PubChem BioAssay (NCATS)
“And” between values parts separate entries of the source, which are not always exact repeats. Identical values can stand only once. Records with an inconclusive call do not appear. The source made the active and inactive calls. The call rests on the fitted dose curve.

Assay: Primary qHTS for Vero E6 cytotoxicity: counterscreen for inhibitors of SARS-S pseudo-typed particle cell entry (AID 1479150); on activity change, negative = cytotoxicity: on the % scale 0 is the no-effect control and ±100 the full control effect
Settings: cell viability; series mostly up to 57.1 µM; activity change, negative = cytotoxicity: at the top concentration

SMILES	activity change, negative = cytotoxicity	outcome
CC[C@H]1CN2CCc3cc(OC)c(OC)cc3C2C[C@@H]1CC1NCCc2cc(OC)c(OC)cc21 (some centres undefined)	-29.6% (inactive)	–
CC1=CCC(C(C)(C)O)CC1 (centres undefined)	–	inactive [at 114 µM]
COC1(O[C@H]2CC[C@H]3[C@@H]4CC[C@H]5C[C@@H]6S[C@@H]6C[C@]5(C)[C@H]4CC[C@]23C)CCCC1	-6.23% (inactive)	–
CN(C)Cc1ccccc1	–	inactive
NC(=O)c1nc(F)c[nH]c1=O	–	inactive
CC1(C)C(C=C(Cl)Cl)C1C(=O)OCc1cccc(Oc2ccccc2)c1 (centres undefined)	3.24% (inactive)	–
CNC(C)CC1CCCC1 (centres undefined)	-1.73% (inactive)	–
Cc1cccc(O)c1	–	inactive
O=c1c2c(c1=O)N(CCP(=O)(O)O)CCCN2	-11.1% [at 114 µM] (inactive)	–
C/C=C(/C)C(=O)O[C@H]1C(C)=CC23C(=O)C(C=C(CO)[C@@H](O)[C@]12O)[C@H]1[C@@H](C[C@H]3C)C1(C)C (some centres undefined)	–	inactive
CCC(C(=O)NC(N)=O)c1ccccc1 (centres undefined)	–	inactive

Assay: Cytotoxicity counterscreen for inhibitors of SARS-CoV-2 cell entry (AID 1645845); further: nearly all actives have a fitted effect of over 50% in size; further: potency means the concentration at half of the fitted maximal effect; on activity change, negative = cytotoxicity: on the % scale 0 is the no-effect control and ±100 the full control effect
Settings: cell viability (SARS-CoV-2 entry assay cells); series mostly up to 57.1 µM; activity change, negative = cytotoxicity: at the top concentration
Summary of the method: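 After a 15 min room-temperature ATPLite 1step step, luminescence reflected ATP remaining in HEK293-ACE2 cells exposed to compound for 1 h plus 48 h at 37 C, with percent activity set by cell and no-cell controls.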

SMILES	outcome	activity change, negative = cytotoxicity	Potency
O=C(NNCS(=O)(=O)O)c1ccncc1	inactive	–	–
CS(=O)(=O)c1ccc([C@@H](O)[C@@H](COC(=O)CN)NC(=O)C(Cl)Cl)cc1	–	-22.6% (inactive)	–
CC(C)CCCC(C)NC(C)C (centres undefined)	inactive	–	–
OC[C@H]1O[C@@](CO)(O[C@H]2O[C@H](CO)[C@@H](O)[C@H](O)[C@H]2O)[C@@H](O)[C@@H]1O	inactive	–	–
OB1OCc2cc(F)ccc21	inactive	–	–
CC1=CCC(C(C)(C)O)CC1 (centres undefined)	inactive [at 114 µM]	–	–
CCC(C(=O)O)[C@H]1CC[C@H](C)[C@H]([C@@H](C)[C@H](O)[C@H](C)C(=O)[C@H](CC)[C@H]2OC3(C=C[C@@H](O)[C@]4(CC[C@@](C)([C@H]5CC[C@](O)(CC)[C@H](C)O5)O4)O3)[C@H](C)C[C@@H]2C)O1 (some centres undefined)	–	–	2.51 µM (active)
O=C(/C=C/c1cccc(S(=O)(=O)Nc2ccccc2)c1)NO	–	–	12.6 µM (active)
CC(=O)OCC(=O)[C@@]1(O)CC[C@H]2[C@@H]3C[C@H](C)C4=CC(=O)C=C[C@]4(C)[C@H]3[C@@H](O)C[C@@]21C	–	-22.8% (inactive)	–
CCCCCC/C=C\CCCCCCCC(=O)O	–	-8.88% (inactive)	–
CC1(C)C(C=C(Cl)Cl)C1C(=O)OCc1cccc(Oc2ccccc2)c1 (centres undefined)	inactive	–	–
Cc1cccc(O)c1	–	4.42% (inactive)	–
CC=CC1C(C(=O)OCc2c(F)c(F)c(COC)c(F)c2F)C1(C)C (centres undefined)	–	-10% (inactive)	–
O=C(O)CC(O)CC(O)/C=C/c1c(C2CC2)nc2ccccc2c1-c1ccc(F)cc1 (centres undefined)	–	-6.83% (inactive)	–

Assay: Primary qHTS to identify inhibitors of SARS-CoV-2 cell entry (AID 1645846); further: nearly all actives have a fitted effect of over 45% in size; further: potency means the concentration at half of the fitted maximal effect
Settings: SARS-CoV-2 pseudovirus cell entry assay, luminescence; activity change, negative = inhibition: at 57.1 µM (top of the series) unless noted
Summary of the method: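 Luminescence readout (Bright-Glo luciferase) 48 h after pseudoparticle addition. HEK293-ACE2 cells, 1500/well; compound pre-incubation 1 h; Normalized to spike PP and bald PP.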

SMILES	outcome	activity change, negative = inhibition	Potency
C[C@@H]1C[C@H]2[C@@H]3C[C@H](F)C4=CC(=O)C=C[C@]4(C)[C@@]3(F)[C@@H](O)C[C@]2(C)[C@@]1(O)C(=O)COC(=O)C(C)(C)C	inactive	–	–
O=C(NNCS(=O)(=O)O)c1ccncc1	–	-23.7%	–
N[C@@H]1CCCCN(c2c(F)cc3c(=O)c(C(=O)O)cn(C4CC4)c3c2Cl)C1	–	-8.2%	–
C#C[C@]1(O)CC[C@@H]2[C@@H]3CCC4=CCCC[C@@H]4[C@H]3C(=C)C[C@@]21CC	–	3.84%	–
O=C(OCc1ccccc1)c1cccnc1	–	1.27%	–
CCC(CC)[C@H](NC(C)=O)[C@@H]1[C@H](O)[C@@H](C(=O)O)C[C@H]1N=C(N)N	–	-12.4% [at 0.702 µM]	–
NCCNc1ccc(NCCN)c2c1C(=O)c1ccncc1C2=O	–	–	7.94 µM (active)
Nc1c(Br)cc(Br)cc1CNC1CCC(O)CC1 (centres undefined)	–	-18.6%	–
Cc1cccc(C)c1NC(=O)C1CCCCN1C (centres undefined)	–	-22.7%	–
CCCCCCCCCCCCCCCCCC(=O)[O][Al]	inactive [at 5.25 µM]	–	–
CC(C)CCCC(C)NC(C)C (centres undefined)	–	-25.3%	–
C=C1/C(=C/C=C2\CCC[C@]3(C)[C@@H]([C@H](C)CCCC(C)(C)O)CC[C@@H]23)C[C@@H](O)[C@@H](OCCCO)[C@@H]1O	–	-12.1%	–
CCCCCCCCCCCCCCCCCC(=O)OCC(C)O (centres undefined)	–	-21% [at 114 µM]	–
CCCCCCCCCCCC[n+]1ccc2ccccc2c1	–	–	3.16 µM (active)
NCCCC[C@H](N)C(=O)O	inactive [at 0.702 µM]	–	–
CN(C)c1ccc(C(=C2C=CC(=[N+](C)C)C=C2)c2c(O)c(S(=O)(=O)[O-])cc3cc(S(=O)(=O)O)ccc23)cc1	–	-12.7%	–
CC[C@H]1CN2CCc3cc(OC)c(OC)cc3C2C[C@@H]1CC1NCCc2cc(OC)c(OC)cc21 (some centres undefined)	–	–	1.78 µM (active)
CCC(C(=O)O)[C@H]1CC[C@H](C)[C@H]([C@@H](C)[C@H](O)[C@H](C)C(=O)[C@H](CC)[C@H]2OC3(C=C[C@@H](O)[C@]4(CC[C@@](C)([C@H]5CC[C@](O)(CC)[C@H](C)O5)O4)O3)[C@H](C)C[C@@H]2C)O1 (some centres undefined)	–	–	0.794 µM (active)
COC1(O[C@H]2CC[C@H]3[C@@H]4CC[C@H]5C[C@@H]6S[C@@H]6C[C@]5(C)[C@H]4CC[C@]23C)CCCC1	inactive	–	–
CC(=O)OCC(=O)[C@@]1(O)CC[C@H]2[C@@H]3C[C@H](C)C4=CC(=O)C=C[C@]4(C)[C@H]3[C@@H](O)C[C@@]21C	inactive	–	–
NC(=O)c1nc(F)c[nH]c1=O	–	-11.1% and -27.4%	–
CNC(C)CC1CCCC1 (centres undefined)	inactive	–	–
CC(C)=C/C(C)=N\Nc1nncc2ccccc12	inactive	–	–
O=c1c2c(c1=O)N(CCP(=O)(O)O)CCCN2	–	3.47% [at 114 µM]	–
CC=CC1C(C(=O)OCc2c(F)c(F)c(COC)c(F)c2F)C1(C)C (centres undefined)	–	-7.64%	–
O=C(O)CC(O)CC(O)/C=C/c1c(C2CC2)nc2ccccc2c1-c1ccc(F)cc1 (centres undefined)	inactive	–	–
C/C=C(/C)C(=O)O[C@H]1C(C)=CC23C(=O)C(C=C(CO)[C@@H](O)[C@]12O)[C@H]1[C@@H](C[C@H]3C)C1(C)C (some centres undefined)	–	–	inactive
CN1CCN(CCCN2c3ccccc3Sc3ccccc32)CC1	–	–	31.6 µM (active)
CCC(C(=O)NC(N)=O)c1ccccc1 (centres undefined)	–	-16.3%	–
